# Data reported in PubChem BioAssay (NCATS).
# Inconclusive results are not listed. A call without a number means that no potency is given here. Calls of active or inactive are those of the source. Unless noted, the call rests on the fitted dose curve; in most records, active means well fitted curve in the direction sought with a large enough effect; inconclusive means small, poorly fitted or top-dose-only effect, or another doubt; inactive means no such curve, though single readings can be large; an effect the other way counts as inactive or inconclusive.
# Assays:
# [1] = P-glycoprotein substrates identified in KB-8-5-11 adenocarcinoma cell line, qHTS therapeutic library screen (AID 1346987); conditions: KB-8-5-11 (P-gp overexpressing) viability, CellTiter-Glo, 72 h; series mostly up to 44.5 µM; further: nearly all actives have a fitted effect of over 65% in size; further: potency means the concentration at half of the fitted maximal effect
# How it was run: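 KB-8-5-11, a colchicine-selected P-gp-overexpressing KB-3-1 subline, was grown without colchicine for the assay. Cells were seeded at 500 cells/well, dosed in concentration-response and incubated 72 h at 37 degree C, 5% CO2. Viability was read by CellTiter-Glo luminescence.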
# [2] = qHTS assay for small molecule activators of the p53 signaling pathway (AID 651743; active means well fitted activation curve with a large enough effect in the signal ratio, not every such curve was filed as active; the % refers to the signal ratio); conditions: HCT-116 p53RE-bla, beta-lactamase FRET ratio, 16 h; hits give high values
# How it was run: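 Cell-based beta-lactamase reporter (p53 response elements, HCT-116 background). After a 5-hour preincubation, cells received compound for 16 hours at 37 C; substrate development ran 2 hours at room temperature.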
# [3] = qHTS assay for small molecule activators of the nuclear factor-kappa B (NF-kB) signaling pathway (AID 651749; active means well fitted activation curve with a large enough effect in the signal ratio; the % refers to the signal ratio); conditions: NF-kB-bla ME-180 cells, beta-lactamase FRET ratio, 16 h; hits give high values
# How it was run: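 Screening used 2,000 ME-180 reporter cells per well exposed to pinned compound (23 nL) or DMSO; after 16 hr at 37C, beta-lactamase expression under NF-kB control was assessed through FRET.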
# [4] = target: Tumor necrosis factor (Homo sapiens) (UniProt P01375); experiment: qHTS assay to identify small molecules that stimulate Tumor Necrosis Factor-alpha (TNF-alpha) secretion (AID 651757; active means well fitted curve in the direction sought with a large enough effect in the signal ratio; the % refers to the signal ratio); conditions: Human cells, HTRF 665/615 ratio; series mostly up to 92.2 µM
# Chain of Tumor necrosis factor (Homo sapiens) (P01375 whole entry, looked up): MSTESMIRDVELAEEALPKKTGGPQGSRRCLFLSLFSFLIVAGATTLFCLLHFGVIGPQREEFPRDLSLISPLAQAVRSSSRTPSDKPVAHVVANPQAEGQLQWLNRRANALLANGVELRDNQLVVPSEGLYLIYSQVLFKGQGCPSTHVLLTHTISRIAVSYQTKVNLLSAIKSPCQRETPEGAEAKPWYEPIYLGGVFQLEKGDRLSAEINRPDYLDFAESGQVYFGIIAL
# How it was run: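 THP-1 cells (3000/well) exposed to compounds 17 hrs at 37 C. Secreted TNF-alpha detected by HTRF with cryptate- and XL665-labeled anti-TNF-alpha antibodies after 3 hr at room temperature.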
# [5] = qHTS assay for environmental chemicals that activate the Aryl hydrocarbon Receptor (AhR) signaling pathway (AID 651777); conditions: 1A2-DRE human hepatoma cells, luciferase, 24 h; activation: hits give high values; further: nearly all actives have a fitted effect of over 15% in size; further: potency means the concentration at half of the fitted maximal effect
# How it was run: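 Reporter gene assay: hepatoma cells with DRE/CYP1A2-luciferase, 24 hr compound incubation at 37 C, 5% CO2, luminescence after One-Glo (30 min, RT).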
# [6] = target: Peroxisome proliferator-activated receptor alpha (Homo sapiens) (UniProt Q07869); experiment: qHTS assay for small molecule agonists of the peroxisome proliferator-activated receptor alpha (PPARalpha) signaling pathway (AID 651778); conditions: PathHunter PPARalpha complementation, chemiluminescence, 6 h; hits give high values
# Chain of Peroxisome proliferator-activated receptor alpha (Homo sapiens) (Q07869 whole entry, looked up): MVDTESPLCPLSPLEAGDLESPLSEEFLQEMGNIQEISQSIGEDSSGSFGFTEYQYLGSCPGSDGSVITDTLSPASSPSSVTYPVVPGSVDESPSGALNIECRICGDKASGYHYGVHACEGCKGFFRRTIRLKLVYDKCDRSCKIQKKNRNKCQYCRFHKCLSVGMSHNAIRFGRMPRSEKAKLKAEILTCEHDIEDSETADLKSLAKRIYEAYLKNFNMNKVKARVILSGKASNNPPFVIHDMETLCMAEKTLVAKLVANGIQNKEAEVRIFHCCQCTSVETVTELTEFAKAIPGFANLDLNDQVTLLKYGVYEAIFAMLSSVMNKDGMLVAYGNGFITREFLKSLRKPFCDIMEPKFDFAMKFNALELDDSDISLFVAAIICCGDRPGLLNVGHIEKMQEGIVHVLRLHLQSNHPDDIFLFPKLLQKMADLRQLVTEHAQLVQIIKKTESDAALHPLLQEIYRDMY
# How it was run: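 Cells plated at 2,000/well and held overnight at 37 C, 5% CO2, then compound added by pin tool for 6 hr; after PathHunter detection reagent and 60 min at room temperature, chemiluminescence from enzyme complementation was read.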
# [7] = target: Nuclear receptor ROR-gamma (Homo sapiens) (UniProt P51449); experiment: qHTS assay for small molecule antagonists of the retinoid-related orphan receptor gamma (ROR-gamma) signaling pathway (AID 651802); conditions: ROR-gamma antagonist cell reporter assay; series mostly up to 92.2 µM;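 further: luciferase reporter luminescence driven by ROR response element; nearly all actives have a fitted effect of over 60% in size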
# Chain of Nuclear receptor ROR-gamma (Homo sapiens) (P51449 whole entry, looked up): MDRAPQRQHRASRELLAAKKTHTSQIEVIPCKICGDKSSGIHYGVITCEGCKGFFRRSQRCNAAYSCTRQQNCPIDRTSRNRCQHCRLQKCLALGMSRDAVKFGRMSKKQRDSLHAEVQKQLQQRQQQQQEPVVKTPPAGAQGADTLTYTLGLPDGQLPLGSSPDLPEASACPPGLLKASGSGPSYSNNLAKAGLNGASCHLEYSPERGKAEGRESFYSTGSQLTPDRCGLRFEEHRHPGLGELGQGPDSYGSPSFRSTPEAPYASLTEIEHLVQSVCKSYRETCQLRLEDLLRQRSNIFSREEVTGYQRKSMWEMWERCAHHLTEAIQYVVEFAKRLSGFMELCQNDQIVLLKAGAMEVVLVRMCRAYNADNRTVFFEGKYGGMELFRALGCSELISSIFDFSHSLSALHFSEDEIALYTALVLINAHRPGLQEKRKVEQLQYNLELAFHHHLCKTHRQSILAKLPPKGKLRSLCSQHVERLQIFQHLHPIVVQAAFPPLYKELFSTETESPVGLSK
# How it was run: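 CHO cells with TET-inducible ROR-gamma and RORE-luciferase reporter, dosed then doxycycline-induced. After 16 h at 37C, One-Glo luminescence read; decreased signal indicates antagonism.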
# [8] = qHTS assay for small molecule agonists of the antioxidant response element (ARE) signaling pathway measured by Nrf2-dependant transcriptional activity (AID 720636; active means well fitted curve in the direction sought with a large enough effect in the repeat runs; an effect the other way counts as inactive or inconclusive;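 further: HepG2 cells with an ARE-driven luciferase reporter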); conditions: ARE-luc HepG2, Nrf2 luciferase reporter, 16 h; series mostly up to 92.4 µM
# How it was run: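 Nrf2-dependent transcription is measured in ARE-luc HepG2 cells: compound is applied for 16 hr at 37 C after a 6 hr attachment period, and luciferase activity is quantified by luminescence using ONE-Glo.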
# [9] = qHTS assay for small molecule antagonists of the retinoid-related orphan receptor gamma (ROR-gamma) signaling pathway - cell viability counter screen (AID 720652; active means well fitted curve in the direction sought with a large enough effect in the repeat runs; an effect the other way counts as inactive or inconclusive;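 further: compound exposure lasted 16 hr before ATP read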); conditions: RORgamma reporter cell line viability counter screen; series mostly up to 92.2 µM
# How it was run: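 CHO cells carrying TET-inducible ROR and RORE-luciferase reporter, plated 5 hr, then dosed with compound plus doxycycline. After 16 hr at 37 C, viability read as intracellular ATP by CellTiter-Glo luminescence.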
# [10] = qHTS assay for small molecule agonists of the antioxidant response element (ARE) signaling pathway measured by Nrf2-dependant transcriptional activity - cell viability counter screen (AID 720653; active means well fitted curve in the direction sought with a large enough effect in the repeat runs; an effect the other way counts as inactive or inconclusive); conditions: ARE-bla HepG2 viability, CellTiter-Glo ATP luminescence, 16 h; hits give low values
# How it was run: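 ARE-bla HepG2 cells (2,000/well) rested 5 hrs at 37C/5% CO2, then exposed to compounds in DMSO for 16 hrs. Viability was read in the same wells as intracellular ATP by luminescence, 30 min at room temperature after reagent addition.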
# [11] = qHTS assay for cell viability of HEK293 cells (AID 743288); conditions: ATP luminescence (CellTiter-Glo), 18 h, hits give low values; further: nearly all actives have a fitted effect of over 50% in size
# How it was run: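 Parental HEK293 cells were seeded at 2,000 cells/well, rested at least 5 h at 37 C, then exposed to compounds in DMSO for 18 h at 37 C. Viability was read as ATP-dependent luciferase luminescence after 30 min at room temperature.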
# [12] = qHTS assay for cell viability of the p53RE-bla HCT-116 cell line (AID 743292); conditions: p53RE-bla HCT-116 viability, ATP luminescence, 16 h; series mostly up to 95 µM; further: nearly all actives have a fitted effect of over 55% in size
# How it was run: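 ATP-based luminescence, 16 h compound exposure at 37 C, p53RE-bla HCT-116 cells at 4,000/well.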
# [13] = NS1 protein of Zika virus - qHTS assay to identify small molecule inhibitors in human HEK 293 cells (AID 1347053); conditions: HEK293 ZIKV MR766 infection, NS1 TR-FRET, 24 h; series mostly up to 46.1 µM; further: nearly all actives have a fitted effect of over 55% in size; further: potency means the concentration at half of the fitted maximal effect
# How it was run: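 Inhibition of NS1 expression was scored in HEK 293 cells given compound 1 h ahead of MR766 virus (MOI = 0.5). Following 24 h at 37 C, two anti-NS1 antibodies generated a TR-FRET signal, scaled between uninfected and infected controls.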
# [14] = qHTS of pediatric cancer cell lines to identify multiple opportunities for drug repurposing: Primary screen for TC32 cells (AID 1347089); conditions: TC32 Ewing sarcoma viability, CellTiter-Glo luminescence, 48 h; series mostly up to 45.8 µM; further: nearly all actives have a fitted effect of over 60% in size
# How it was run: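 Luminescent CellTiter-Glo read-out of metabolically active TC32 cells after 48 h compound exposure. Primary: MIPE 11-point, 0.78 nM–46 µM; NPC 8-point, 0.59 nM–46 µM. Confirmatory: 11-point dilutions.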
# [15] = qHTS of pediatric cancer cell lines to identify multiple opportunities for drug repurposing: Primary screen for DAOY cells (AID 1347090); conditions: DAOY medulloblastoma viability, CellTiter-Glo luminescence, 48 h; series mostly up to 46 µM; further: nearly all actives have a fitted effect of over 55% in size
# How it was run: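 Eight- or eleven-point concentration series, 48 h treatment at 37 degrees C in growth media; readout CellTiter-Glo luminescence. Potency and efficacy were taken from the concentration-response curves.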
# [16] = qHTS assay for small molecule disruptors of the mitochondrial membrane potential - 1 hr assay (AID 651754; calls by dose curve; further: potency means the concentration at half of the fitted maximal effect; nearly all actives have a fitted effect of over 35% in size)
# How it was run: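 HepG2 cells, attached overnight, were exposed to compound for 1 hr at 37C, then stained 30 min with a potentiometric dye. Ratio of red aggregate (590nm) to green monomer (535nm) fluorescence reports membrane potential; collapse shifts signal toward green.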
# [17] = qHTS assay to identify small molecules that stimulate interleukin-8 (IL-8) secretion (AID 651758; active means well fitted activation curve with a large enough effect in the signal ratio; the % refers to the signal ratio); conditions: HTRF ratio (665/615); series mostly up to 92.2 µM
# How it was run: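 THP-1, 2000 cells/well; cpd 16 h, 37 C; add cryptate + XL665 anti-IL-8 Abs; RT 1-3 h; TR-FRET read.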
# [18] = qHTS Assay for Identifying Gametocytocidal Compounds (AID 743244); further: potency means the concentration at half of the fitted maximal effect; conditions: P. falciparum 3D7 stage III-V gametocytes, alamarBlue, 72 h; max response: hits give low values
# How it was run: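 P. falciparum 3D7 stage III–V gametocytes (20,000 cells/well) were exposed to compounds for 72 h at 37 °C, 5% CO2. AlamarBlue was then added for 24 h; decreased resorufin fluorescence (Ex 525/Em 598 nm) indicated loss of viability.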
smiles,measurement,setting,value
CCc1cc(CN2CC(C(=O)O)C2)sc1-c1noc(-c2ccc(Oc3ccccc3)cc2)n1,Potency,[1],inactive
CC1(C(=O)O)CCCC2(C)C3CCC4CC3(CCC12)CC4=O (configuration not stated),Potency,[1],inactive
COc1ccccc1NC(=O)OCC1CCN(C(=O)OC(C)(C)C)CC1,Potency,[1],inactive
Cc1cc(C)c(Nc2ccnc(Nc3ccc(C#N)cc3)n2)c(C)c1,Potency,[1],9.2 µM (active)
CC(=O)O[C@@H]1CC(C)=C2[C@H]1[C@H](C)CC[C@H]2/C=C(\C)C(=O)O,activation,[2],-5.82% (inactive)
same,activation,[3],0.932% (inactive)
same,outcome,[4],inactive
same,activation,[5],-0.287% (inactive)
same,max response,[6],-0.232% (inactive)
same,outcome,[7],inactive
same,outcome,[8],inactive
same,outcome,[9],inactive
same,max response,[10],-16.1% (inactive)
same,max response,[11],-5.49% (inactive)
same,outcome,[12],inactive
same,Potency,[1],inactive
CC(C)c1cc(C(=O)N2CC[C@H](NC(=O)C3CC3)C2)n[nH]1,Potency,[1],inactive
C/C1=C\C[C@]2(C)C(=O)C(O)=C([C@H](C)CO)[C@H]2C/C=C(\C)[C@@H](O)CC/C(C)=C/CC1,Potency,[1],inactive
O=C(O)c1c(O)c(-c2ccccc2)nc2ccccc12,Potency,[13],inactive
same,outcome,[14],inactive
same,outcome,[15],inactive
COc1c/c(=C2\C=c3ccccc3=N2)[nH]/c1=C\c1[nH]c(C)cc1C,Potency,[1],1.16 µM (active)
Cc1ccc(N)cc1O,activation,[2],1.03% (inactive)
same,Potency,[16],23.7 µM (active)
same,outcome,[4],inactive
same,outcome,[17],inactive
same,Potency,[5],44.7 µM (active)
same,max response,[6],-3.15% (inactive)
same,outcome,[7],inactive
same,outcome,[9],inactive
same,max response,[10],-11.4% (inactive)
same,Potency,[18],31.6 µM (active)
same,max response,[11],3.99% (inactive)
same,outcome,[12],inactive
same,Potency,[1],inactive
same,Potency,[13],31.6 µM (active)
C[C@H]1[C@H](O)O[C@@H]2O[C@@]3(C)CC[C@H]4[C@H](C)CC[C@@H]1[C@@]24OO3,Potency,[1],11.6 µM (active)
